# High-throughput results from PubChem BioAssay.
# D2 PAM-1: positive allosteric modulators of human D2 dopamine receptor | DiscoveRx D2 beta-arrestin cells, luminescence, 90 min; 100% = 57 uM dopamine signal | potentiation, % (concentration not given with the values) | 0.23% of 360,000 active; in the data active = potentiation above about 50%; inconclusive = mostly about 30% to 49%
# Target sequence (P14416 whole entry, looked up): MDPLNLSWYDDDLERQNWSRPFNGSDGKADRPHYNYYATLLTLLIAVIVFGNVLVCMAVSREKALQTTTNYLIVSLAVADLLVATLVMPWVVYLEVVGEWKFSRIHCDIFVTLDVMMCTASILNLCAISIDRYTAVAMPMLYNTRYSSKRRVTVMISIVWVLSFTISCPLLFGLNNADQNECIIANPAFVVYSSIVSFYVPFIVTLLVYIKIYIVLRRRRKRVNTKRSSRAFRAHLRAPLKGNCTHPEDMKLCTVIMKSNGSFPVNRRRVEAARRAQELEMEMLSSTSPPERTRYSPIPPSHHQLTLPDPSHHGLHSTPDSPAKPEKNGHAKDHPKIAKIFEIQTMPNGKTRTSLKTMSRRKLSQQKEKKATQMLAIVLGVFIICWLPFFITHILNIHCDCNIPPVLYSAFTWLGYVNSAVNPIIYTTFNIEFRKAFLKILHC
#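 D2 cells co-treated with compound plus 50 nM dopamine (EC20) for 90 min at 37 deg C to detect potentiation. Beta-arrestin recruitment was read as enzyme-fragment luminescence after 1 h at ambient temperature. Full response was set by 57 uM dopamine.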
# D2 ag-1: agonists of human D2 dopamine receptor (beta-arrestin). P14416. DiscoveRx PathHunter D2 beta-arrestin, luminescence, 90 min; 100% = 57 uM dopamine signal. activation, % (no concentration beside the values). 0.084% of 360,000 active. AID 624465; in the data active = activation above about 40%; inconclusive = between about 15% and that limit
#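 DiscoveRx PathHunter D2 beta-arrestin cells (2,100/well) attached overnight, then compound-stimulated 90 min at 37 C in HBSS/10 mM HEPES/0.1% Tween-20 buffer; beta-galactosidase complementation read by luminescence after 1 h at ambient temperature. Dopamine 57 uM final (EC100) as control.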
# D2 antag: antagonists of human D2 dopamine receptor | HEK293 TREx D2 cells, calcium flux, dopamine EC80 | AID 485344 | P14416 | inhibition, % at 10 µM | 2% of 340,000 active; in the data active = inhibition above about 30%; inactive = below that, where a call was filed
#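 HEK293 T-REx D2 cells, tet-induced, calcium dye no-wash. Cpd pintool add, 180 s kinetic, then EC80 DA, 180 s kinetic. Ca flux read.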
# D2 PAM-2: D2 dopamine receptor (human) potentiation; 0.34% of 340,000 active; potentiation, % at 10 µM; HEK293 T-REx D2, calcium flux, EC20 dopamine potentiation; AID 485347; P14416;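 active = potentiation over 3 SD above the plate norm, cut at about 30% in these data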
#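 Cells plated with tetracycline inducer and held overnight at 30 C; calcium dye loaded 30–90 min at room temperature; baseline taken, compound added and read 180 s; EC20 dopamine then added and read 180 s.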
# D2 ag-2: agonists of human D2 dopamine receptor; HEK293 T-REx D2 cells, calcium flux agonist mode; activation, % at 2 µM; 0.53% of 340,000 active;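 active = activation over 3 SD above normal in the single-dose calcium agonist read, cut at about 30% in these data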
#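 Tetracycline-induced HEK293 Trex cells with D2 receptor force-coupled to calcium signaling, plated overnight at 30 C and loaded with no-wash calcium dye. Calcium flux read kinetically for 180 s after compound addition; responses flag agonists.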
# Hits are given with their value; i = inactive; ? = inconclusive; nt = no result given. In the library only some 2.4% were active in any assay of this set; here they are far more common.
SMILES,D2 PAM-1,D2 ag-1,D2 antag,D2 PAM-2,D2 ag-2
CC(=O)N1CCc2cc(Br)cc(S(=O)(=O)NCCc3cccc(C)c3)c21,nt,nt,nt,i,i
COCC(=O)N(Cc1cc2ccc(C)c(C)c2n2nnnc12)C1CCCC1,i,i,i,37,i
Cc1cc(C)c(Cn2c3ccccc3c3cnn(CC(=O)NCCCc4ccccc4)c(=O)c32)c(C)c1,nt,nt,nt,i,i
CC(C)Cn1c(N)c(C(=O)CSc2ccc3c(c2)OCCO3)c(=O)n(C)c1=O,i,i,i,33,i
CC(=O)Nc1ccc(S(=O)(=O)c2ccc([N+](=O)[O-])cc2)cc1,i,53,i,i,i
CCOc1ccc(NC(=O)C2CCN(S(=O)(=O)c3cccs3)CC2)cc1,i,i,i,32.0,i
Cc1nc(Oc2ccccc2)c2ccsc2n1,i,i,i,30,i
Cc1ccc(C(=O)O/N=C(\N)Cc2cccs2)cc1[N+](=O)[O-],i,?,i,i,i
COc1cc(Cl)c(C)cc1NC(=O)CNC(=O)Cn1ccc2ccccc2c1=O,nt,nt,nt,i,i
Cc1cc(NC(=O)CSc2nc(-c3ccco3)cc(C(F)(F)F)n2)no1,i,i,36,i,i
COCCn1nnnc1SCC(=O)N1CCCCC1,i,i,34,i,i
c1ccc(CN2CCN(c3ncccn3)CC2)nc1,nt,nt,37,i,48
CCCCn1c(CNC(=O)C23CC4CC(CC(C4)C2)C3)nnc1SCC(=O)Nc1nnc(C)s1,i,i,i,i,i
Cc1ccc(C)n1-c1nnc(N2CCCC(C(=O)Nc3ccc(C(C)C)cc3)C2)s1 (stereo unspecified),nt,nt,nt,i,i
Cc1cccc(NC(=O)CSc2nc3n[nH]c(C)c3c(=N)n2-c2cccc(Cl)c2)c1,nt,nt,nt,i,i
O=C(CSc1nc(O)c(Cc2ccccc2)c(=O)[nH]1)Nc1ccccc1,i,i,i,i,i
CSc1cccc(NC(=O)/C=C/c2ccccc2)c1,i,i,39,i,i
CCc1ccccc1N1C(=O)N(Cc2ccccc2C)c2ccccc2S1(=O)=O,nt,nt,nt,i,i
C=CCn1c(SCc2cc(=O)n3ccsc3n2)nc2sc(C)c(C)c2c1=O,i,i,i,36,i
Cc1[nH]nc2c1C1(CCOCC1)C(C#N)=C(N)O2,i,i,i,i,i
C=CCN1CCc2c(cc(O)c(O)c2Br)[C@@H](c2ccccc2)C1,66,59,nt,nt,nt
Cc1ccsc1C(=O)NNC(=O)c1csc(N2CCOCC2)n1,i,i,32,i,i
CCn1c(=O)c2cc(C(=O)NC3CCC(C)CC3)sc2c2ccccc21 (stereo unspecified),nt,nt,nt,i,i
CCOC(=O)c1ccc(NC2=CC(=O)C(=O)c3ccccc32)cc1,112,i,i,i,i
CCOc1c(Cl)cc(CNc2ccc3[nH]c(=O)[nH]c3c2)cc1OC,nt,nt,nt,i,i
SMILES,D2 PAM-1,D2 ag-1,D2 antag,D2 PAM-2,D2 ag-2
NC(=O)C1CCCNC1 (stereo unspecified),i,i,47,i,i
CCC(C)N1C(=O)/C(=C/c2c(NCCCOC(C)C)nc3c(C)cccn3c2=O)SC1=S (stereo unspecified),i,i,i,i,33.7
Cc1cccc(NC(=O)CCCCCN2C(=O)c3ccccc3C2=O)n1,i,i,35,i,i
COc1ccc(NC(=O)c2ccc(-n3cccn3)c([N+](=O)[O-])c2)cc1,i,i,44.6,i,i
CCOC(=O)c1c(S(=O)(=O)NCCc2cccs2)c(C)n(C)c1C,i,i,i,i,i
COc1ccc(N2CC(C(=O)Nc3nc4ccc(OC)cc4s3)CC2=O)cc1 (stereo unspecified),i,i,i,i,i
COC(=O)c1ccccc1NC(=O)c1cc2ccccc2o1,i,i,i,i,i
Cc1c(Cl)cccc1-n1nnc(-c2nc(-c3ccc4c(c3)OCO4)no2)c1C,nt,nt,nt,i,i
COC(=O)c1ccccc1NC(=O)Cn1c(=O)n(-c2ccc(C)cc2)c(=O)c2ccccc21,nt,nt,nt,i,i
CC1CCCN(CCCNC(=O)c2ccc(NC(=O)C3=CSCCO3)cc2)C1 (stereo unspecified),i,i,i,i,i
COc1ccc(OC)c(NC(=O)c2cc(-c3ccc(C)cc3O)n[nH]2)c1,i,i,32.2,i,i
Cc1nc(Nc2ccc(S(N)(=O)=O)cc2)oc1C,i,i,i,49,i
CCOC(=O)c1c(N)n(-c2ccc(CC)cc2)c2nc3ccccc3nc12,nt,nt,nt,i,i
NNC(=O)/C(=C\c1cccs1)NC(=O)c1ccccc1,i,i,31,i,i
COc1ccc2c(c1)[nH]c1c(=O)n(/N=C/C3C(C)C=C(C)CC3C)c(=O)[nH]c12 (stereo unspecified),i,i,i,nt,i
O=C(O)CC1SC(=Nc2ccccc2)N(c2ccccc2)C1=O (stereo unspecified),i,i,43,i,i
CCN(c1ccccc1C)S(=O)(=O)c1cc2c3c(c1)CCN3C(=O)CC2,i,i,nt,i,nt
CCOC(=O)c1ccc(NC(=O)c2nc[nH]c2C(=O)NC[C@@H](C)O)cc1,nt,i,nt,nt,nt
CCN(CC)c1ccc2cc(C(=O)NCc3ccc(F)cc3)c(=N)oc2c1,nt,nt,i,i,46
Cc1ccccc1CN1CCN(CC(=O)NCc2ccccc2Cl)C1=O,nt,nt,nt,i,i
COCc1cc(=O)n2[nH]c(SCc3ccccc3)nc2n1,i,i,i,i,i
Cc1ccc2c(c1)cc(CN(Cc1ccco1)C(=O)COc1ccccc1)c1nnnn12,i,i,i,i,i
c1ccc(CCNc2cnccn2)cc1,i,i,38,i,i
CCOC(=O)CCCCN(Cc1ccccc1F)S(=O)(=O)c1ccc(F)c(C(=O)Nc2cc(Cl)cc(Cl)c2)c1,nt,nt,nt,i,i
CC(=NCCc1ccccc1)C1=C(O)CSC1=O,?,i,i,i,35.0
SMILES,D2 PAM-1,D2 ag-1,D2 antag,D2 PAM-2,D2 ag-2
Cc1ccc([N+](=O)[O-])c(NC(=O)COC(=O)C2CC3CCCC(C2)C3=O)c1C (stereo unspecified),i,i,36,i,i
COc1cccc2c1OC1(C)CC2/C(=C(\C)O)C(=O)N1 (stereo unspecified),i,i,51.3,i,i
COc1ccc(OC)c(CCNC(=O)c2cc3c(=O)n(C)c4ccccc4c3n2C)c1,nt,nt,nt,i,i
O=C(c1ccco1)[C@@H]1[C@@H]2C(=O)N(c3ccc(F)cc3)C(=O)[C@@H]2[C@H]2C=Cc3ccccc3N21,i,i,43,i,i
CCOc1ccccc1NC(=O)N1CCC2(CC1)Oc1ccccc1C(=O)N2Cc1ccccc1F,nt,nt,nt,i,i
O=C(CSC1=Nc2ccccc2N=C(c2ccc(F)cc2)C1)Nc1cc(F)ccc1F,nt,nt,nt,i,i
